Assay results: PubChem BioAssay (Tox21)
Results filed as inconclusive are left out. Calls of active or inactive are those of the source. Unless noted, the call rests on the fitted dose curve; in most records, active means well fitted curve in the direction sought with a large enough effect in the repeat runs; inconclusive means weak or mixed curves; inactive means no such curve, though single readings can be large; an effect the other way counts as inactive or inconclusive.

Assays:
[1] = A CellTox Green Cytotoxicity Assay to monitor cytotoxicity in HEK293 cells - 32 hour (AID 1224881); further: nearly all actives have a fitted effect of over 40% in size; further: potency means the concentration at half of the fitted maximal effect
In short: (§1)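 Tox21 screen in HEK293: membrane-impermeant cyanine dye fluoresces on binding dead-cell DNA; compound pinned 5 h post-seeding, plates held at 37 C, signal read repeatedly through 40 h.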

[2] = A CellTox Green Cytotoxicity Assay to monitor cytotoxicity in HepG2 cells - 0 hour (AID 1224882); further: nearly all actives have a fitted effect of over 35% in size
In short: (§2)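 Measurements at 0, 8, 16, 24, 32 and 40 h of treatment captured CellTox Green fluorescence in HepG2 cells that had been co-plated with reagent and preincubated 5 h at 37 C/5% CO2.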

[3] = A CellTox Green Cytotoxicity Assay to monitor cytotoxicity in HepG2 cells - 32 hour (AID 1224883); further: nearly all actives have a fitted effect of over 50% in size; further: potency means the concentration at half of the fitted maximal effect
In short: as §2

[4] = A CellTox Green Cytotoxicity Assay to monitor cytotoxicity in HEK293 cells - 8 hour (AID 1224884); further: nearly all actives have a fitted effect of over 35% in size
In short: as §1

[5] = qHTS RealTime-Glo MT Cell Viability Assay in HEK293 cells - 8 hour (AID 1224887); further: top concentration of the series differs between compounds; nearly all actives have a fitted effect of over 50% in size
In short: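 HEK293 + NanoLuc + prosubstrate, 600 cells/well; 5 h, 37 C/5% CO2; compound 23 nL in DMSO by pintool; 37 C; luminescence read at 0, 8, 16, 24, 32 and 40 h time points.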

[6] = A CellTox Green Cytotoxicity Assay to monitor cytotoxicity in HEK293 cells - 16 hour (AID 1224888); further: nearly all actives have a fitted effect of over 35% in size
In short: as §1

[7] = qHTS RealTime-Glo MT Cell Viability Assay in HepG2 cells - 0 hour (AID 1224889); further: nearly all actives have a fitted effect of over 50% in size
In short: (§3)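 Tox21 10K library screened in qHTS format on HepG2 cells carrying RealTime-Glo reagents. Compounds were added after a 5 h preincubation, and the luminescent signal from continuous culture was measured repeatedly during 40 h treatment.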

[8] = A CellTox Green Cytotoxicity Assay to monitor cytotoxicity in HepG2 cells - 8 hour (AID 1224890); further: nearly all actives have a fitted effect of over 45% in size
In short: as §2

[9] = qHTS assay to identify small molecule antagonists of the estrogen receptor alpha (ER-alpha) signaling pathway using the BG1 cell line in the presence of 0.1 nM 17-beta-estradiol - cell viability counter screen (AID 1259241); further: nearly all actives have a fitted effect of over 40% in size
In short: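 Live-cell protease activity (CellTiter-Fluor fluorescence, 30 min) was read in the same wells after VM7Luc4E2 cells had been exposed to compounds with 0.1 nM 17beta-estradiol for 22 hr at 37C.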

[10] = molecular target: Estrogen receptor (Homo sapiens) (UniProt P03372); assay: qHTS assay to identify small molecule antagonists of the estrogen receptor alpha (ER-alpha) signaling pathway using the BG1 cell line in the presence of 0.1 nM 17-beta-estradiol (AID 1259244); further: nearly all actives have a fitted effect of over 50% in size; further: potency means the concentration at half of the fitted maximal effect
Chain of Estrogen receptor (Homo sapiens) (P03372 whole entry, looked up): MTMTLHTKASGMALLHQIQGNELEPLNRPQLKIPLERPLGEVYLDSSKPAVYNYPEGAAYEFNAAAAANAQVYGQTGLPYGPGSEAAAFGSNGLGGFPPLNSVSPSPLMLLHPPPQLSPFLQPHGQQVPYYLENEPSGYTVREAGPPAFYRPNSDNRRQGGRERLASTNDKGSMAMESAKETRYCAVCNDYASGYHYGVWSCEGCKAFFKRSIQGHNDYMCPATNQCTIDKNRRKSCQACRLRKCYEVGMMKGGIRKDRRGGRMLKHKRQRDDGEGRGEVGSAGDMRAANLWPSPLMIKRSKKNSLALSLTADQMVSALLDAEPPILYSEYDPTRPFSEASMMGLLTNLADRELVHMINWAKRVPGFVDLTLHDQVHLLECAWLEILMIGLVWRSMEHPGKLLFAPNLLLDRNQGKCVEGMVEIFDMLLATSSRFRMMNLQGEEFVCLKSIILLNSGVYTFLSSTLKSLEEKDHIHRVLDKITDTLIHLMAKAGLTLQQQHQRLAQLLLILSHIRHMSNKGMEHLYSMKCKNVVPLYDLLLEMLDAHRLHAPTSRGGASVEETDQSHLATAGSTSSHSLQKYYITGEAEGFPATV
In short: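 Compounds were tested against 0.1 nM (final) 17beta-estradiol in VM7Luc4E2 cells, which express full-length ER-alpha and an ERE-luciferase reporter; luminescence was recorded following 22 h exposure.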

[11] = qHTS assay to identify small molecule HDAC inhibitors (AID 1259364);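 further: wild-type HCT-116 cells with endogenous class I/II HDAC activity; top concentration of the series differs between compounds; nearly all actives have a fitted effect of over 45% in size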
In short: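 Screening used wild-type human colon HCT-116 cells incubated overnight, dosed with compounds for 2 hours, and assayed with a homogeneous luminogenic HDAC I/II reagent for 30 minutes at room temperature.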

[12] = qHTS assay to identify small molecule agonists of the sonic hedgehog signaling (Shh) pathway - cell viability counter screen (AID 1259366); further: nearly all actives have a fitted effect of over 50% in size
In short: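 CellTiter-Fluor fluorescence read-out, 1 hr at 37C, added after 23hr compound exposure. Cells: 3T3 Gli1-Luc, an NIH/3T3 clone with stably integrated Gli1-Luc reporter, plated 4hr before compound.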

[13] = qHTS assay to identify small molecule antagonists of the sonic hedgehog signaling (Shh) pathway - cell viability counter screen (AID 1259367); further: nearly all actives have a fitted effect of over 55% in size
In short: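 CellTiter-Fluor signal in conditioned medium-stimulated 3T3 Gli1-Luc cells, 23 hr compound exposure, 37C.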

[14] = qHTS assay to identify small molecule agonists of the sonic hedgehog signaling (Shh) pathway (AID 1259368; calls by dose curve;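 further: NIH/3T3-derived 3T3Gli1-Luc cells carrying a stable Gli1-driven firefly luciferase reporter; series mostly up to about 92 µM; nearly all actives have a fitted effect of over 15% in size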)
In short: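 Hedgehog pathway agonism scored by increased firefly luciferase luminescence in 3T3Gli1-Luc cells treated 24 hr at 37 C; detection used a 30 min room-temperature reagent incubation.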

[15] = qHTS RealTime-Glo MT Cell Viability Assay in HepG2 cells - 16 hour (AID 1224885); further: nearly all actives have a fitted effect of over 50% in size
In short: as §3

[16] = qHTS RealTime-Glo MT Cell Viability Assay in HEK293 cells - 24 hour (AID 1224886)
In short: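 Luminescence generated by NanoLuc from substrate produced by living HEK293 cells served as the viability signal. Each value reflects the reading at its stated time point during continuous 40 h compound exposure at 37 C.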

[17] = qHTS assay to identify small molecule antagonists of the androgen receptor (AR) signaling pathway using the MDA cell line in the presence of 0.5 nM R1881 - cell viability counter screen (AID 1259242); further: nearly all actives have a fitted effect of over 45% in size
In short: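 Concentration-response screen of compounds for toxicity in MDA-kb2 reporter cells: 16 hr at 37C with 0.5 nM R1881, endpoint live-cell protease fluorescence measured in the reporter wells.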

[18] = qHTS assay to identify small molecule HDAC inhibitors - cell viability counter screen (AID 1259365)
In short: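 HCT-116 (wild type), 1,500 cells/well, overnight 37C/5% CO2; compound in DMSO 2hr; CellTiter-Glo 30min RT; luminescence read.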

Measured: Potency

Cc1oc2c(NC(=O)c3c(Cl)cccc3Cl)cccc2c1C(C)(C)O
inactive: [1] | [2] | [4] | [5] | [6] | [7] | [8] | [9] | [11] | [12] | [13] | [14]
active: [3] 49 µM | [10] 13.7 µM

CCCCCCCCO[C@@H]1O[C@H](CO)[C@@H](O)[C@H](O)[C@H]1O
inactive: [1] | [2] | [3] | [15] | [16] | [5] | [6] | [7] | [8] | [9] | [17] | [10] | [11] | [18] | [12] | [13] | [14]

C=C(C)C(=O)OCC
inactive: [1] | [2] | [3] | [15] | [16] | [5] | [6] | [7] | [8] | [9] | [17] | [10] | [11] | [12] | [13] | [14]

CCN(CC)CCOC(=O)C(c1ccccc1)C1CCCCC1 (centres undefined)
active: [1] 23.9 µM | [3] 23.9 µM
inactive: [2] | [4] | [6] | [7] | [17] | [10] | [11] | [18] | [14]

CCOc1ccc(O)cc1
inactive: [1] | [2] | [3] | [4] | [15] | [7] | [8] | [9] | [17] | [10] | [11] | [18] | [13] | [14]

CN(C)C(=O)NC1(c2ccccc2)CCN(CC[C@@]2(c3ccc(F)c(F)c3)CN(C(=O)c3ccccc3)CCO2)CC1
inactive: [1] | [2] | [3] | [4] | [15] | [8] | [9] | [17] | [11] | [18]

C[N+](C)(C)CCOC(=O)CCC(=O)OCC[N+](C)(C)C
inactive: [1] | [2] | [3] | [15] | [16] | [5] | [6] | [7] | [8] | [9] | [17] | [10] | [11] | [18] | [12] | [13] | [14]

CCOc1ccc(N)c([N+](=O)[O-])c1
inactive: [1] | [2] | [3] | [4] | [15] | [6] | [7] | [8] | [9] | [10] | [11] | [18] | [12] | [13] | [14]
